Screens from PubChem.
Shown are actives, neighbours in structure and some others; about 3.9% of the full set was active somewhere.
Tb PFK inh: T. brucei PFK enzyme inhibition; T. brucei PFK, ADP-Glo luminescence; AID 485367; Potency, µM (doses to about 57.5 µM), most hits filed as inhibitors; O15648; hit rate 0.17% among 330,000; note: nearly all actives have a fitted effect of over 60% in size
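In TEA buffer at pH 8.0 with 5 mM MgCl2, enzyme (1.25 nM) converted F6P (0.5 mM) and ATP (0.1 mM) for 45 min at room temperature. ADP product was read by luciferase luminescence.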
BRCA1 expr up: BRCA1 expression activation; MCF7-BRCA1-FFLuc reporter, luminescence, 48 h; response scale: scaled: vehicle 0%, 10 µM genistein 100%; Potency, µM (doses to about 46.1 µM), hits mostly activators; hit rate 1.1% among 380,000; note: nearly all actives have a fitted effect of over 80% in size
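First, MCF7-BRCA1-FFLuc cells (2000/well) attach for 2 h; next, compounds are pin-added and incubated 48 h at 37 °C; finally, luciferase reagent is added and luminescence read after 15 min.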
VDR inh: blocks the human vitamin D receptor | P11473 | hit rate 0.93% among 400,000 | Potency, µM, most hits filed as inhibitors | VDR-SRC2-3 peptide fluorescence polarization, 2 h | AID 504847
Target sequence (P11473 whole entry, looked up): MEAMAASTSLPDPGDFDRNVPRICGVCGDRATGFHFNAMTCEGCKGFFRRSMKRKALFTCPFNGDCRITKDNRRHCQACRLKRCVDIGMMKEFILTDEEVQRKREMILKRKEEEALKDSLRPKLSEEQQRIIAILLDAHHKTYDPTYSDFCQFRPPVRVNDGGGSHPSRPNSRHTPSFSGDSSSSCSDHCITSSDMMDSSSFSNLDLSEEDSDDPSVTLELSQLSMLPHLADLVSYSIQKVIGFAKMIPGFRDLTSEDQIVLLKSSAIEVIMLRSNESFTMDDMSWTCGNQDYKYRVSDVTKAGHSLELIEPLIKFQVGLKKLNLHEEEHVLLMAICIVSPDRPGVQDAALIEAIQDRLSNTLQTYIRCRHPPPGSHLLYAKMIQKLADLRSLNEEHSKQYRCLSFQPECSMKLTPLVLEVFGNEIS
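Reagent solutions, kept cold and dark, are dispensed first; compounds are then pinned in at 23 nl, plates briefly spun, and incubated 2 h at ambient temperature. Inhibition of VDR–SRC2-3 peptide binding is read by fluorescence polarization.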
PLK1 PBD block: blocks phosphopeptide binding to human PLK1 polo-box domain; Plk1 PBD binding of FITC phosphopeptide, fluorescence polarization; P53350; AID 720504; hit rate 2.8% among 360,000; Potency, µM, usual class: inhibitors; note: series mostly up to about 57 µM; nearly all actives have a fitted effect of over 65% in size
Hits are given with their value; . = inactive; ? = inconclusive; / = not tested or not shown. Calls come from the whole dose curve; as a rule, active = well fitted curve in the direction sought with a large enough effect; inconclusive = small, poorly fitted or top-dose-only effect, or another doubt; inactive = no such curve, though single readings can be large; an effect the other way counts as inactive or inconclusive.

SMILES	Tb PFK inh	BRCA1 expr up	VDR inh	PLK1 PBD block
CC1Cc2ccccc2N1C(=O)c1ccc2nccnc2c1 (centres undefined)	.	.	.	.
CC(N)C(=O)NC(CO)C(O)C(N)C=O (centres undefined)	/	.	.	.
Clc1cccc(Cl)c1C1Nc2cccc3cccc(c23)N1	.	.	.	.
Cc1ccc(NC(=O)c2cc(=O)n(Cc3ccccc3)c(=O)[nH]2)cc1C	.	.	?	24µM
Cc1ccc(N2C(=O)C3C4C=CC(CNC(=S)N5CCN(c6ccccn6)CC5)(O4)C3C2=O)cc1 (centres undefined)	.	.	79µM	.
Cc1cc(C)c(S(=O)(=O)Nc2ccc(-c3ccc(N4CCC(C)CC4)nn3)cc2)cc1C	/	/	.	/
CC(C)c1ccc(N(CC(=O)O)S(=O)(=O)c2ccc3[nH]c(=O)c(=O)[nH]c3c2)cc1	/	/	.	/
CCOc1ccccc1N(C)C(=O)CCS(=O)(=O)c1ccc2c(c1)NC(=O)C(C)S2 (centres undefined)	.	.	?	27µM
C(=C\c1ccnc2ccccc12)/c1ccc(N2CCN(c3ccc(/C=C/c4ccnc5ccccc45)cc3)CC2)cc1	/	.	/	/
COc1ccc(NC(=O)O/N=C2/CCCc3ccc(OC)cc32)cc1	.	.	45µM	15µM
Cc1cccc(OC(=O)n2c(=S)oc3cc(Cl)ccc32)c1	.	.	.	30µM
COC(=O)c1c(-c2ccc(C)cc2)csc1NC(=O)C1CC=CCC1C(=O)O (centres undefined)	.	11µM	.	?
COc1ccc(Cn2ccc3nc(C)c(C(=O)Nc4ccc(OC)cc4OC)cc3c2=O)cc1	/	/	.	/
CCOc1c(Br)cc(/C=C2\N=C(C)OC2=O)cc1Br	.	.	.	.
CN(C)C(=O)c1ccc(-c2nc(NCc3cccs3)c3ccccc3n2)cc1	/	/	.	/
CC1=NN(c2ccccc2)C(=O)/C1=C\c1cn(-c2ccccc2)nc1C	.	.	.	.
CCOc1ccccc1NC1=C(Cl)C(=O)N(c2ccc(OC)cc2)C1=O	.	.	?	.
S=C(c1ccc(-c2ccccc2Cl)o1)N1CCOCC1	.	7.1µM	.	5.3µM
COc1ccc(-c2c(C#N)c(SCC(=O)Nc3ccc(C)c(C)c3)nc(C)c2C(=O)Nc2ccccc2)cc1OC	/	/	.	/
Fc1ccccc1-c1nc2ccccc2[nH]1	.	4µM	.	.
CCc1ccc(NC(=O)CCNC(=O)Cn2cnc3ccccc3c2=O)cc1	.	.	?	30µM
O=C(Cc1cc(=O)oc2cc(O)ccc12)NC(Cc1ccc(Cl)cc1)C(=O)O (centres undefined)	.	.	?	29.9µM
Cc1ccc(-c2nnc3c4ccccc4c(C)nn23)cc1NC(=O)c1ccccc1	/	/	.	/
Cc1ccc(-c2ccc(CCC(=O)O)n2-c2cccc(C(=O)O)c2)cc1	.	7.08µM	.	.
COc1ccccc1CNC(=O)C12CC3CC(CC(C3)C1)C2	.	.	.	27µM
SMILES	Tb PFK inh	BRCA1 expr up	VDR inh	PLK1 PBD block
O=C(COc1ccc2c(c1)OCO2)Nc1nncs1	.	.	.	.
CC(=O)c1ccc(NC(=O)CSc2nccn2C)cc1	.	11µM	.	.
CN(C)c1ccc(C(=O)/C=C/c2cccnc2)cc1	.	.	.	.
Cc1ccc(OCCn2cc(C(=S)N3CCCC3)c3ccccc32)cc1C	.	.	.	2.99µM
CCOC(=O)C1Nc2ccc(C)cc2C2C=CCC12 (centres undefined)	/	.	.	.
CCCC(C)NC(=O)/C=C/c1cccc([N+](=O)[O-])c1 (centres undefined)	.	.	.	.
Cc1cccc(-n2ncc3c(NCCCO)ncnc32)c1	.	?	.	.
COc1cc(NCc2ccc3nc(N)nc(N)c3c2C)cc(OC)c1OC	/	/	25µM	/
O=C(NCc1ccco1)c1ccccc1Br	.	.	?	27µM
Cc1cc(C(=O)COC(=O)c2ccc(NC(=O)CC#N)cc2)c(C)n1CC(F)(F)F	/	?	/	.
O=C(O)CN1C(=O)/C(=C\c2cc(Br)ccc2OCc2ccccc2F)SC1=S	.	.	?	19µM
Cc1c(NC(=O)CSc2ccc3c(c2)OCCO3)c(=O)n(-c2ccccc2)n1C	.	.	.	26.7µM
CC1(C)CC(=O)c2cc3c(nc2C1)CC(C)(C)CC3=O	.	.	.	.
O=C(NC1CC1)c1ccc(-c2cnc3cccnn23)cc1	/	7.94µM	/	.
Cc1ccc2c(Cl)c(C)c(N3CCOCC3)nc2n1	/	.	.	.
Cc1ccc(-n2nc(C)c3c(C)cc(=O)n(CC(=O)NC(C)C)c32)cc1	/	/	.	/
c1ccc2[nH]ccc2c1	/	/	.	/
CCn1c(N)c(C(=O)NCc2ccc3c(c2)OCO3)sc1=S	.	.	.	24µM
O=C(CN1C(=O)c2ccccc2S1(=O)=O)Nc1ncc([N+](=O)[O-])s1	.	.	.	18.9µM
O=C(NCC1CCCO1)c1ccc(Cl)c(NS(=O)(=O)c2ccc(F)cc2)c1 (centres undefined)	/	.	/	.
Brc1cc2c(cc1Br)OCCOCCOCCOCCO2	.	.	28µM	4.2µM
Cc1snc2sc(C(=O)c3ccc(F)cc3)c(N)c12	.	10µM	.	.
CCCc1nnc(NC(=O)CS(=O)(=O)c2ccccc2)s1	.	.	.	.
Cc1ccc(C(=O)Nc2ccc(C(=O)/C=C/c3cccs3)cc2)cc1	.	.	.	.
O=C(CSc1nnc(NC2CCCCC2)s1)Nc1ccc2c(c1)C(=O)c1ccccc1C2=O	.	4.47µM	.	.
SMILES	Tb PFK inh	BRCA1 expr up	VDR inh	PLK1 PBD block
CCn1nc(C)cc1C(=O)Sc1ccc(C)cc1	.	.	.	.
S=C(c1ccc(-c2ccc(Cl)c(Cl)c2)o1)N1CCOCC1	.	?	.	27µM
CCOC(=O)C1=C(O)/C(=C/c2ccc(-c3ccccc3C(=O)O)o2)SC1=Nc1ccc(C)cc1	.	.	79.4µM	?
CC(C)Nc1nnc(SCC(=O)Nc2ccc3c(c2)C(=O)c2ccccc2C3=O)s1	.	?	.	.
Cc1cc(C)n(CC(C)NC(=O)c2cc(COc3ccc(F)c(F)c3)on2)n1 (centres undefined)	.	.	.	.
CSCCC(=O)Nc1ccc(C(C)=O)cc1	.	13µM	.	.
Cc1ccc2oc(-c3cccc(NC(=O)c4sc5c([N+](=O)[O-])cccc5c4Cl)c3)nc2c1	/	/	.	/
Cc1ccc(NC(=O)c2ccc([N+](=O)[O-])cc2Cl)nc1	.	1.1µM	.	.
CCCC12CN3CC(CCC)(CN(C1)C3c1ccco1)C2=O (centres undefined)	.	.	.	.
CCc1ccc(/C=C\C(=O)N2CCCC2)cc1	/	?	.	.
C[N+]1(CC(=O)OCCCC2CCCCC2)CCCC1	.	.	.	30µM
Cc1nc(Nc2ccccc2)sc1C(=O)Nc1ccccc1	.	6.31µM	.	.
C#CCOc1c(Br)cc(/C=C2/C(=O)ON=C2C)cc1OCC	.	.	?	4.23µM
COc1cc(C(O)c2nc(-c3ccncc3)cs2)ccc1F (centres undefined)	/	.	/	.
O=C(Nc1ccc2c(c1)OCCO2)NC12CC3CC(CC(C3)C1)C2	.	3.55µM	.	.
Cn1cc(C(c2ccccc2OCC(=O)O)c2cn(C)c3ccccc23)c2ccccc21	.	.	39.8µM	2.99µM
CN(C)S(=O)(=O)N1CCN(CC(O)COc2ccc(-c3ccccc3)cc2)CC1 (centres undefined)	.	.	.	.
O=C(Cn1ncc2c(=O)oc3ccccc3c21)N1CCN(c2ccc(Cl)cc2)CC1	/	.	.	/
